In PubChem BioAssay (Tox21):
Inconclusive results are not listed. Active and inactive are the calls of the source. Calls follow the shape of the dose curve; as a rule, active = well fitted curve in the direction sought with a large enough effect in the repeat runs; inconclusive = weak or mixed curves; inactive = no such curve, though single readings can be large; an effect the other way counts as inactive or inconclusive.

Experiments:
[1] = Human pregnane X receptor (PXR) small molecule agonists, qHTS cell viability counter screen (AID 1346977); also: nearly all actives have a fitted effect of over 50% in size
Outline: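 Cytotoxicity counter screen run in the same wells as the PXR luciferase assay, using PXR-Luc HepG2 cells in charcoal-stripped serum medium. Viability: CellTiter-Fluor fluorescence after 24hr compound treatment.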

[2] = Caspase-3/7 induction in HepG2 cells by small molecules, qHTS assay (AID 1346978); also: nearly all actives have a fitted effect of over 15% in size
Outline: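 Wild-type HepG2 cells (2,000/well) were settled 5 h at 37 C, 5% CO2, then exposed to compounds in DMSO for 17 h. Caspase-3/7 activity was read by luminescence 30 min after adding Caspase-Glo 3/7 reagent at room temperature.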

[3] = Caspase-3/7 induction in CHO-K1 cells by small molecules, qHTS cell viability counter screen (AID 1346979); also: nearly all actives have a fitted effect of over 35% in size
Outline: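 Cytotoxicity counter screen run in parallel with the caspase-3/7 assay: CHO-K1 cells, 16hr compound treatment at 37C, then CellTiter-Fluor for 1hr before fluorescence reading.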

[4] = Caspase-3/7 induction in CHO-K1 cells by small molecules, qHTS assay (AID 1346980); also: nearly all actives have a fitted effect of over 15% in size
Outline: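 Wild-type cells were seeded at 1,500 per well and settled 5 hr at 37 C, 5% CO2, then exposed to DMSO-dissolved compounds for 17 hr. Caspase-Glo 3/7 reagent was added, and luminescence was read after 30min at room temperature.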

[5] = Caspase-3/7 induction in HepG2 cells by small molecules, qHTS cell viability counter screen (AID 1346981); also: series mostly up to about 92 µM; nearly all actives have a fitted effect of over 30% in size
Outline: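 Cell viability is measured as a cytotoxicity counter screen alongside the Caspase-Glo 3/7 readout in identical wells. Wild-type HepG2 cells are treated with test compounds for 16 hr at 37 C before CellTiter-Fluor addition and a 1-hr incubation.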

[6] = biological target: Cytochrome P450 2D6 (Homo sapiens) (UniProt P10635); experiment: Cytochrome P450 Family 2 Subfamily D Member 6 (CYP2D6) small molecule antagonists: luciferase reporter qHTS assay (AID 1671196); also: nearly all actives have a fitted effect of over 50% in size; also: potency is read from the fitted curve at half-maximal effect; as to activity change, negative = inhibition: series mostly up to about 120 µM
Cytochrome P450 2D6 (Homo sapiens), sequence (P10635 whole entry, looked up): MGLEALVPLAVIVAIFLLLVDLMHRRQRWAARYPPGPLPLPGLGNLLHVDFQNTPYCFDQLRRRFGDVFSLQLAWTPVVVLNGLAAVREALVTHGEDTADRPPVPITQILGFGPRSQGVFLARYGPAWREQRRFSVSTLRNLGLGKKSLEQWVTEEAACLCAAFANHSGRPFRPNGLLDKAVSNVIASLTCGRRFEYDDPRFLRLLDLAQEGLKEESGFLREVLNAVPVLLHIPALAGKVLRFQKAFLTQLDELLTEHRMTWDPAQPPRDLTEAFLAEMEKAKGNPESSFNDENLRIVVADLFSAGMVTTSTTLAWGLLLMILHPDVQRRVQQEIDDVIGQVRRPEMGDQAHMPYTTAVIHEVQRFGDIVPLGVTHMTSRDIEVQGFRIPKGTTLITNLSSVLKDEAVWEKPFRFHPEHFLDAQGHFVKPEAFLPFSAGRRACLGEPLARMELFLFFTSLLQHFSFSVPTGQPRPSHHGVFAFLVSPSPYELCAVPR
Outline: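 Enzyme and proluciferin substrate were first combined with test chemical for 10 min at room temperature. Adding NADPH regeneration solution started a 1 h reaction, stopped with luciferin detection reagent and read by luminescence 20 min later.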

[7] = biological target: Nuclear receptor subfamily 1 group I member 2 (Homo sapiens) (UniProt O75469); experiment: Human pregnane X receptor (PXR) small molecule agonists, qHTS assay (AID 1346982); also: nearly all actives have a fitted effect of over 35% in size; also: potency is read from the fitted curve at half-maximal effect
Nuclear receptor subfamily 1 group I member 2 (Homo sapiens), sequence (O75469 whole entry, looked up): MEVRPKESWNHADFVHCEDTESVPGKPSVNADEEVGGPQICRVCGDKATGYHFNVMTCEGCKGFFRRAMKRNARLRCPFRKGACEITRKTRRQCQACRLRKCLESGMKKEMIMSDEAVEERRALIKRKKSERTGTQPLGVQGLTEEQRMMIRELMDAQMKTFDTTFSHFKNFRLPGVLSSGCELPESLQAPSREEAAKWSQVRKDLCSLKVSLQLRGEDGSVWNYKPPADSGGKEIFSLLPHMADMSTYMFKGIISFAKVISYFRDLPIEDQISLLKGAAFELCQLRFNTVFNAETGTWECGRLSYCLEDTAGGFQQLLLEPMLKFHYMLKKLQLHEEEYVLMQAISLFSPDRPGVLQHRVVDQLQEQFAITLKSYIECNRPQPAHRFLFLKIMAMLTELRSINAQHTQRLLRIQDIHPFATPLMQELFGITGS
Outline: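 Cells: HepG2 stably carrying PXR-Luc. Medium held 5% charcoal-stripped FBS. Compounds in DMSO added after 5 hr plating, incubated 24 hr, then luminescence quantified with ONE-Glo.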

[8] = biological target: Nuclear receptor subfamily 1 group I member 2 (Rattus norvegicus) (UniProt Q9R1A7); experiment: Rat pregnane X receptor (rPXR) activation by small molecules, qHTS assay (AID 1346983); details: rPXR luciferase reporter cells, One-Glo luminescence, 24 h; max activation: active compounds read high; also: nearly all actives have a fitted effect of over 20% in size
Nuclear receptor subfamily 1 group I member 2 (Rattus norvegicus), sequence (Q9R1A7 whole entry, looked up): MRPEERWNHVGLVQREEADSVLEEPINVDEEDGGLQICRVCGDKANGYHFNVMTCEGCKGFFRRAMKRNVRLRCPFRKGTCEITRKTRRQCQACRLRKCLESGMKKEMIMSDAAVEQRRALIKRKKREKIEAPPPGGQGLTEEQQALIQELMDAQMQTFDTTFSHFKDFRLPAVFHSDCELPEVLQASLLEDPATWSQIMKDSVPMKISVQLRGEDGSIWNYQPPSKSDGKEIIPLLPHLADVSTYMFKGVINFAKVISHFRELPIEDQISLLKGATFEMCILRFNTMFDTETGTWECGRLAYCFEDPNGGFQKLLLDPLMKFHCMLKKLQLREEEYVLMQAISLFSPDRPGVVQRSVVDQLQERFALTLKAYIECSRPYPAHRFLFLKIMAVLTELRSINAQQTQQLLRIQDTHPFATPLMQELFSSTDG
Outline: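 Cell-based rPXR luciferase reporter assay, 2,000 cells per well, rested 5hr at 37 C before compound addition in DMSO, then 24 hr at 37 C. One-Glo reagent was added and luminescence read after 30 min at room temperature.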

[9] = biological target: Nuclear receptor subfamily 1 group I member 2 (Homo sapiens) (UniProt O75469); experiment: CYP3A4 induction through human pregnane X receptor (PXR) by small molecules, qHTS assay (AID 1346984); also: nearly all actives have a fitted effect of over 40% in size
Outline: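 Quantitative HTS in DPX-2 cells, i.e. HepG2 transfected with PXR response element and CYP3A4-promoter luciferase. Compounds in DMSO incubated 24hr at 37C; then P450-Glo CYP3A4 substrate, 3uM final, 3hr; One-Glo luminescence.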

[10] = biological target: Nuclear receptor subfamily 1 group I member 2 (Homo sapiens) (UniProt O75469); experiment: Human pregnane X receptor (PXR) activation by small molecules, qHTS assay (AID 1346985); also: nearly all actives have a fitted effect of over 40% in size
Outline: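 DPX-2 cells (HepG2 co-transfected with a PXR response element and a CYP3A4-promoter luciferase construct) were seeded at 2,000 per well, rested 5 hr at 37C, then exposed to DMSO-dissolved compounds for 24 hr. Activation was read as luciferase luminescence.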
% is scaled to controls: 0 for no effect and ±100 for the full control effect.

C=CCCCCCCCCO
inactive: Potency [1] | Potency [2] | Potency [3] | outcome [4] | Potency [5] | Potency [6]

Cn1cnc2c(F)c(Nc3ccc(Br)cc3Cl)c(C(=O)NOCCO)cc21
inactive: Potency [1] | Potency [2] | Potency [3] | outcome [4] | Potency [5] | Potency [7] | Potency [6]

CCC1(C)NC(=O)NC1=O (configuration not stated)
inactive: Potency [1] | Potency [2] | Potency [3] | outcome [4] | Potency [5] | Potency [7] | Potency [6]

C[C@@H]1CN(c2c(F)c(N)c3c(=O)c(C(=O)O)cn(C4CC4)c3c2F)C[C@H](C)N1
inactive: activity change, negative = cytotoxicity [1] 5.72% [at 19 µM] | caspase activation [2] 0.598% [at 19 µM] | activity change, negative = cytotoxicity [3] 5.21% [at 19 µM] | caspase-3/7 activation [4] -1.56% [at 19 µM] | activity change, negative = cytotoxicity [5] -0.6% [at 19 µM] | max activation [8] -3.87% | Potency [9] | activity change, negative = inhibition [6] -4.41% [at 23.6 µM]

N#Cc1ccc(C(c2ccc(C#N)cc2)n2cncn2)cc1
inactive: Potency [1] | Potency [2] | Potency [3] | outcome [4] | Potency [5] | max activation [8] 0.445% | Potency [9] | Potency [6]

CCN(CC)CCNC(=O)COc1ccc(Cl)cc1
inactive: Potency [1] | Potency [2] | Potency [3] | outcome [4] | Potency [5] | max activation [8] -3.06% | Potency [9] | Potency [10]
active: Potency [6] 12.3 µM

CCOc1ccc(NS(=O)(=O)c2ccc(N)cc2)nn1
inactive: Potency [1] | Potency [2] | Potency [3] | outcome [4] | Potency [5] | Potency [7] | Potency [6]

Cc1ccc(C=O)s1
inactive: Potency [1] | Potency [2] | Potency [3] | outcome [4] | Potency [5] | Potency [7] | Potency [6]

COc1cc(Cl)ccc1Cl
inactive: Potency [1] | Potency [2] | Potency [3] | outcome [4] | Potency [5] | Potency [7] | Potency [6]

C=CC1CO1 (configuration not stated)
inactive: Potency [1] | Potency [2] | Potency [3] | outcome [4] | Potency [5] | Potency [6]

CC(C)Nc1nc(N)nc(Cl)n1
inactive: Potency [1] | Potency [2] | Potency [3] | outcome [4] | Potency [5] | Potency [7] | Potency [6]

CC1(O)CSC(C)(O)CS1 (configuration not stated)
inactive: Potency [1] | Potency [2] | Potency [3] | outcome [4] | Potency [5] | Potency [7] | Potency [6]

CCC/C=C/CO
inactive: Potency [1] | Potency [2] | Potency [3] | outcome [4] | Potency [5] | Potency [7] | Potency [6]

COC(C)CCO (configuration not stated)
inactive: Potency [1] | Potency [2] | Potency [3] | outcome [4] | Potency [5] | Potency [7] | Potency [6]

ICCc1ccccc1
active: Potency [7] 59.9 µM | Potency [6] 6.95 µM
inactive: Potency [1] | Potency [2] | Potency [3] | outcome [4] | Potency [5]

OC[C@H]1O[C@@H](O[C@H]2[C@H](O)[C@@H](O)[C@H](O)O[C@@H]2CO)[C@H](O)[C@@H](O)[C@H]1O
inactive: Potency [1] | Potency [2] | Potency [3] | outcome [4] | Potency [5] | Potency [6]

CN1C(=O)CC(c2ccccc2)C1=O (configuration not stated)
inactive: Potency [1] | Potency [2] | Potency [3] | outcome [4] | Potency [5] | max activation [8] -2.73% | Potency [6]

CCCCCCCCOC(=O)CCCCCCCCC(=O)OCCCCCCCC
inactive: Potency [1] | Potency [2] | Potency [3] | outcome [4] | Potency [5] | Potency [7] | Potency [6]

OCc1c2ccccc2cc2ccccc12
inactive: Potency [1] | Potency [2] | Potency [3] | outcome [4] | Potency [5] | Potency [6]
active: Potency [7] 48.7 µM

CC(=O)OC1C2(C)CCC(C2)C1(C)C (configuration not stated)
inactive: Potency [1] | Potency [2] | Potency [3] | outcome [4] | Potency [5] | Potency [7] | Potency [6]

CC(C)C(=O)OCC(C)(C)C(O)C(C)C (configuration not stated)
inactive: Potency [1] | Potency [2] | Potency [3] | outcome [4] | Potency [5] | Potency [7] | Potency [6]

O=C(O[C@@H](C(=O)O)[C@@H](OC(=O)c1ccccc1)C(=O)O)c1ccccc1
inactive: Potency [1] | Potency [2] | Potency [3] | outcome [4] | Potency [5] | Potency [7]
active: Potency [6] 40.6 µM

O=[N+]([O-])c1nccn1CO[C@@H](CO)[C@H](O)CO
active: Potency [6] 38.9 µM
inactive: Potency [1] | Potency [2] | Potency [3] | outcome [4] | Potency [5] | Potency [7]

CCOC(=O)NCCC[Si](OCC)(OCC)OCC
inactive: Potency [1] | Potency [2] | Potency [3] | outcome [4] | Potency [6]

CCCCNc1cc(C(=O)O)cc(S(N)(=O)=O)c1Oc1ccccc1
inactive: Potency [1] | Potency [2] | Potency [3] | Potency [5]

CC(=O)Oc1cc(C(C)C)c(OCCN(C)C)cc1C
inactive: Potency [1] | Potency [2] | Potency [3] | outcome [4] | Potency [7] | max activation [8] -1.16% | Potency [9]
active: Potency [6] 15.5 µM

COc1nc(C)nc(NC(=O)NS(=O)(=O)c2ccccc2OCCCl)n1
inactive: Potency [1] | Potency [2] | Potency [3] | outcome [4] | Potency [7] | Potency [6]

CC(C)C(=O)OC/C=C/c1ccccc1
inactive: Potency [1] | Potency [2] | Potency [3] | outcome [4] | Potency [5] | Potency [6]

COC(=O)c1ccc2cc(C(=O)OC)ccc2c1
inactive: activity change, negative = cytotoxicity [1] 6.1% [at 19 µM] | caspase activation [2] -5.84% [at 19 µM] | activity change, negative = cytotoxicity [3] 6.59% [at 19 µM] | caspase-3/7 activation [4] -2.42% [at 19 µM] | activation [7] 19.9% [at 19 µM] | activity change, negative = inhibition [6] -8.11% [at 23.6 µM]
